According to PubChem BioAssay (NCATS):
Results filed as inconclusive are left out. The source made the active and inactive calls. Calls come from the whole dose curve; as a rule, active = well fitted inhibition curve with a large enough effect; inconclusive = small, poorly fitted or top-dose-only effect; inactive = flat fitted curve, though single readings scatter.

Assays:
Assay in all cases: qHTS profiling for inhibitors of Plasmodium falciparum proliferation (AID 504749); note: nearly all actives have a fitted effect of over 60% in size
Conditions in all cases: P. falciparum in erythrocytes, SYBR Green DNA, 72 h; series mostly up to 28.7 µM
3D7 = tested on: 3D7
Summary of the method: (§1)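 Quantitative HTS: compounds pinned into medium, infected erythrocytes added (0.3% parasitemia, 2.5% hematocrit), 72 h culture at 37 C under 5% CO2. Saponin/Triton lysis with SYBR Green I, overnight RT, then fluorescence read.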

7G8 = tested on: 7G8
Summary of the method: as §1

CP185 = tested on: CP185
Summary of the method: as §1

CP194 = tested on: CP194
Summary of the method: as §1

CP201 = tested on: CP201
Summary of the method: as §1

CP237 = tested on: CP237
Summary of the method: as §1

CP238 = tested on: CP238
Summary of the method: as §1

CP262 = tested on: CP262
Summary of the method: as §1

CP265 = tested on: CP265
Summary of the method: as §1

CP268 = tested on: CP268
Summary of the method: as §1

CP305 = tested on: CP305
Summary of the method: as §1

CP335 = tested on: CP335
Summary of the method: as §1

DIV30 = tested on: DIV30
Summary of the method: as §1

Dd2 = tested on: Dd2
Summary of the method: as §1

ECU = tested on: ECU
Summary of the method: as §1

GB4 = tested on: GB4
Summary of the method: as §1

HB3 = tested on: HB3
Summary of the method: as §1

P94_40 = tested on: P94_40
Summary of the method: as §1

PC26 = tested on: PC26
Summary of the method: as §1

TAB109 = tested on: TAB109
Summary of the method: as §1

Measured: Potency

Oc1ccc(/C=C\c2cc(O)cc(O)c2)cc1
inactive: all assays above
